Assay results published in PubChem BioAssay AID977621 (Broad Institute, 2014).
The whole screen tested about 1,900 compounds, of which fewer than 10 were called active. Not shown: some 6% with an inconclusive outcome.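 How the source made its calls: active means Wild-type ribosome reporter drop at least double the humanized mutant ribosome reporter drop, growth loss under a set limit; inconclusive means no clear call, values can overlap the other calls; inactive means the rest.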 Only a sample is shown.

Experiment: growth inhibition of wild-type GFP E. coli, dose response, H69 mutant RFP, cherry-pick (AID 977621);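 further: wild-type GFP and H69 mutant RFP strains grown together 50/50 in each well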
Conditions: E. coli wild-type GFP strain growth, fluorescence, 24 h; series mostly up to 50 µM

outcome, inactive:
O=C(Nc1cccc(Cl)c1)N1C[C@@H]2[C@H](c3ccccc31)[C@H](CO)N2Cc1ccncc1
CNC(=O)c1ccsc1NC(=O)c1ccc(S(=O)(=O)N2CCc3ccccc32)cc1
Cc1ccccc1S(=O)(=O)NC(=O)C1(C)CCN1C(=O)C1(c2ccc(Cl)cc2)CC1 (configuration not stated)
CCc1c(N=O)c(-c2ccccc2)n(O)[n+]1[O-]
CCc1cc2cc(OC)ccc2nc1SCC(=O)Nc1cc(OC)c(OC)cc1C(=O)O
CC1CCCC(NC(=O)COC(=O)[C@@H]2CC(O)CN2S(=O)(=O)c2ccc3c(c2)OCCO3)C1C (some centres not stated)
Cn1cc(CCC(=O)NCc2ccc3c(c2)OCO3)c2ccccc21
C[C@@H](Nc1nc(-c2ccccc2)nc2c1oc1ccccc12)C(=O)O
CC(=O)Nc1ccc(CNc2nc(NCCN(C)C)nc3cc(-c4ccccc4)sc23)cc1
Fc1cccc(Cl)c1CSc1ccc(-c2ccco2)nn1
Cc1ccc(C(=O)NCC(=O)OCC(=O)Nc2cccc(S(=O)(=O)N3CCCC3)c2)cc1C
Cc1cc(C)cc(NC(=O)c2cccc(NC(=O)C3C4CC5OC(=O)C3C5C4)c2)c1 (configuration not stated)
Cc1ccc(OCCCC(=O)NC(C)c2ccccc2)c(C)c1 (configuration not stated)
Cc1nn(C(C)(C)C)c(OC(=O)CC(C)C)c1S(=O)(=O)c1ccccc1
O=C(NCCc1csc(-c2ccccc2)n1)c1ccccc1F
Cc1cccc(NC(=O)c2nc(S(=O)(=O)Cc3ccccc3)ncc2Cl)c1
Cc1ccc(-c2c[n+](CC(=O)Nc3ccccc3)c3n2CCC3)cc1
COc1ccc(C(C)=O)cc1COc1ccc(Cl)c(C)c1
COc1cccc(S(=O)(=O)N2CCCCN3[C@H](C2)[C@H](c2ccc(C#CC(C)C)cc2)[C@@H]3CO)c1
COc1ccc2c(c1)c1ncn(Cc3ccccn3)c(=O)c1n2C
O=C(Nc1nnc(Cc2ccc(Cl)cc2)s1)c1ccncc1
Cc1ccc2c(N)c(C(=O)c3ccccc3)sc2n1
Cc1onc(-c2ccccc2Cl)c1C(=O)OCC(=O)c1ccccc1
COc1ccc(CN(C)C[C@H]2Oc3ccc(NS(=O)(=O)c4ccc(Cl)cc4)cc3CC(=O)N([C@@H](C)CO)C[C@H]2C)cc1
Cc1ccc(F)c(NC(=O)CCOc2ccccc2C)c1
COc1ccccc1N1CCN(Cc2ccc(OC)c3ccccc23)CC1
CC1CCCN(c2ccc(C(=O)NCCc3ccccc3)cn2)C1 (configuration not stated)
COc1ccc(C2=NN(C(=O)c3cccnc3)C(c3ccccc3)C2)cc1 (configuration not stated)
Cc1ncoc1C(=O)NCCC(c1ccccc1)c1ccccc1
OCCN(Cc1ccccc1)Cc1ccc(Cl)cc1
Cc1ccccc1-n1nnnc1SCCCC(=O)c1ccc(F)cc1
CCN(CC)C(=O)c1sc2nc(-c3ccccc3)ccc2c1N
CCn1c(NC(=O)c2nn(C)cc2Br)nc2ccccc21
Cc1ccc(S(=O)(=O)N2CC(=O)Nc3ccccc32)cc1C
COC(=O)c1cc(C)sc1NC(=O)CC1Nc2ccccc2NC1=O (configuration not stated)
O=C(NCCc1ccccc1)c1cccc(NC(=O)c2ccccc2)c1
C[C@@H]1CN([C@@H](C)CO)C(=O)c2cc(NS(=O)(=O)c3ccccc3)ccc2O[C@@H]1CN(C)Cc1ccc(C(=O)Nc2ccccc2N)cc1
